Consider 20 compounds from PubChem BioAssay (Tox21).

“And” between values parts separate entries of the source, which are not always exact repeats. Equal values may be shown once. Inconclusive results are not listed. Where a structure was tested more than once in an assay, its records may differ in their call. The source made the active and inactive calls. Calls follow the shape of the dose curve; as a rule, active = well fitted inhibition curve with a large enough effect in the repeat runs; inconclusive = weak or mixed curves; inactive = no such curve, though single readings can be large or run the other way.
% is scaled to controls: 0 for no effect and ±100 for the full control effect; potency is read from the fitted curve at half-maximal effect.

Androgen receptor (Homo sapiens), sequence (P10275 whole entry, looked up): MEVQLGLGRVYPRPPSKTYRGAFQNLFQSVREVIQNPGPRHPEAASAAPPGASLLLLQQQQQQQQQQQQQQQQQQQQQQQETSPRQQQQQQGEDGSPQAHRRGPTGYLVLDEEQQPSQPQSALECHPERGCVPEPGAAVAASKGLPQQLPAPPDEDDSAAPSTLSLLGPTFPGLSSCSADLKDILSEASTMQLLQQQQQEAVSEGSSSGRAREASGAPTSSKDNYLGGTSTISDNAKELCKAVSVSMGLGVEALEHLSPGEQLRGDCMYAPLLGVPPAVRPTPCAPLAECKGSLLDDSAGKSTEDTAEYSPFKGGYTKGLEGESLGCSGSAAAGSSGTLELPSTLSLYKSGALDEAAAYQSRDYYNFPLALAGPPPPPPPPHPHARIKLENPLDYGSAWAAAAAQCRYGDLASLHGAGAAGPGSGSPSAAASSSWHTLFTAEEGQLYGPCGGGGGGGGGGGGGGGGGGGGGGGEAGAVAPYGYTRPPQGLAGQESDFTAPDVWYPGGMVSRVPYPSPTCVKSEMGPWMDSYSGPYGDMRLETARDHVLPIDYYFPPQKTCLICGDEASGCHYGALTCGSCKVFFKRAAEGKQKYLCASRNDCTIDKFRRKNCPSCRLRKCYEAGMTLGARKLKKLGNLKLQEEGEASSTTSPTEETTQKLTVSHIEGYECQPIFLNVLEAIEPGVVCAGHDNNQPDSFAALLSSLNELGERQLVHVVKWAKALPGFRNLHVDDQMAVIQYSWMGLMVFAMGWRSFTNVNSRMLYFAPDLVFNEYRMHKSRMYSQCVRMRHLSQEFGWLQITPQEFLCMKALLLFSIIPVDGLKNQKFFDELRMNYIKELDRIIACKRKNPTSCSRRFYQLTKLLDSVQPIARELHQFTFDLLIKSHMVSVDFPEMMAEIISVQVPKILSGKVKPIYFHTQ

The experiment concerns the target Androgen receptor (Homo sapiens) (UniProt P10275). The experiment can be described thus: qHTS assay to identify small molecule antagonists of the androgen receptor (AR) signaling pathway using the MDA cell line in the presence of 0.5 nM R1881 (AID 1259243). Also: nearly all actives have a fitted effect of over 50% in size. Conditions: MDA-kb2 MMTV-luciferase, R1881 0.5 nM, 16 h; series mostly up to 92.4 µM; activity, negative = inhibition: at the top concentration. The source says:
U.S. Tox21 Program National Center for Advancing Translational Sciences [NCATS] NIH Chemical Genomics Center [NCGC] U.S. Environmental Protection Agency [EPA] National Institutes of Environmental Health Sciences [NIEHS] National Toxicology Program [NTP] U.S. Food and Drug Administration [FDA] Tox21 Assay Overview: Androgen receptor (AR) is an important member of the nuclear receptor family. Its signaling plays a critical role in AR-dependent prostate cancer and other androgen related diseases. Considerable attention has been given in the past decades to develop methods to study and screen for the environmental chemicals that have the potential to interfere with metabolic homeostasis, reproduction, developmental and behavioral functions. Therefore AR binding assay for screening androgen antagonists can be used to identify potential endocrine disruptors. MDA-kb2 cells (from ATCC, deposited by Wilson et al.) were used to screen for AR inhibitors against Tox21 compound libraries. These cells are human breast carcinoma cells that were stably transfected with a luciferase reporter gene under control of the MMTV promoter that contains response elements for both androgen receptor (AR) and glucocorticoid receptor (GR). The current screening for identification of AR inhibitors against Tox21 libraries used lower concentration (0.5 nM) of R1881 as a stimulator.
Tox21 Assay Protocol Summary: MDA-kb2 cells (cells cultured without CO2) were dispensed at 3,000 cells/well in 4 uL of culture medium into white wall/solid-bottom 1536-well plates (Corning Life Sciences, Corning, NY) using a Multidrop Combi (ThermoFisher Scientific, Waltham, MA) dispenser. After the assay plates were incubated at a 37C and 0% CO2 for 5 hr, 23 nL of compounds dissolved in DMSO, positive controls or DMSO only was transferred to the assay plate by a Pintool station (Kalypsys, San Diego, CA). The transfer of compounds was followed by the addition of 1 uL of 0.5 nM (final concentration) agonist (R1881)/culture medium using a Flying Reagent Dispenser (FRD, Aurora Discovery, San Diego, CA). The plates were incubated at 37C and 0% CO2 for 16 hr. For luciferase reporter gene assay, 4 uL of ONE-Glo reagent (Promega Corporation, Madison, WI) was added to each well using the FRD and after 30 min incubation at room temperature luminescence intensity was measured using ViewLux plate reader (PerkinElmer, Shelton, CT).
On the technique in general: qHTS replaces the single test concentration by a dilution series.
As to `COP(=O)(OC)OC`, the Potency is 61.6 µM (active) and inactive.

As to `C=C(C)[C@H]1Cc2c(ccc3c2O[C@@H]2COc4cc(OC)c(OC)cc4[C@@H]2C3=O)O1`, the Potency was 31 nM (active) and 19.3 nM (active) and 47.3 nM (active).

Turning to `O=[N+]([O-])c1c(Cl)c(Cl)c(Cl)c(Cl)c1Cl`, the Potency is 27.2 µM (active) and 27.3 µM (active).

Consider `N#Cc1cc(Br)c(O)c(Br)c1`, for which the Potency was 61.1 µM (active) and 46.8 µM (active).

As for `CC(C)(OOC(C)(C)c1ccccc1)c1ccccc1`, the Potency is 24 µM (active).

As to `Cc1cc(Cl)ccc1OCCCC(=O)O`, the Potency result is “inactive”.

On to `CCCCC(CC)COC(=O)c1ccc(C(=O)OCC(CC)CCCC)c(C(=O)OCC(CC)CCCC)c1` (stereo not given), for which the Potency entry is “inactive”.

With `COP(=S)(OC)Oc1cc(Cl)c(Cl)cc1Cl`, the Potency was 54.1 µM (active) and inactive.

On to `O=C(O)CC[N+](=O)[O-]`, for which the Potency result was “inactive”.

For the compound `O=[N+]([O-])c1ccc(O)c([N+](=O)[O-])c1`, the Potency was 30.8 µM (active) and 54.5 µM (active).

For the compound `CCC(=O)O[C@H]1CC[C@H]2[C@@H]3CCC4=CC(=O)CC[C@]4(C)[C@H]3CC[C@]12C`, the Potency entry is “inactive”.

For the compound `CCCCNC(=O)n1c(NC(=O)OC)nc2ccccc21`, the Potency entry was “inactive”.

Consider `Nc1c(Cl)cc([N+](=O)[O-])cc1Cl`, for which the Potency is 6.9 µM (active) and 27.3 µM (active).

`CCCCCCCCOC(=O)c1ccccc1C(=O)OCCCCCCCC`: the Potency entry was “inactive”.

`Nc1ccc(Cl)cc1N`: the Potency entry is “inactive”.

Take `c1cc(OCC2CO2)ccc1Cc1ccc(OCC2CO2)cc1` (stereo not given): the “activity, negative = inhibition” value is -8.55% (inactive).

Turning to `CCN(CC)C(=O)/C(Cl)=C(\C)OP(=O)(OC)OC`, the Potency result was “inactive”.

For `CCc1cccc(CC)c1N(COC)C(=O)CCl`, the Potency is 23.5 µM (active) and 27.3 µM (active).

As for `CC(C)Oc1cc(-n2nc(C(C)(C)C)oc2=O)c(Cl)cc1Cl`, the Potency was 54.5 µM (active).

As to `Nc1ccncc1`, the Potency result is “inactive”.
